Results from PubChem BioAssay (Tox21).
Inconclusive results are not listed. A call without a number means that no potency is given here. The source made the active and inactive calls. Calls follow the shape of the dose curve; as a rule, active = well fitted curve in the direction sought with a large enough effect in the repeat runs; inconclusive = weak or mixed curves; inactive = no such curve, though single readings can be large; an effect the other way counts as inactive or inconclusive.

Columns and labels:
[1] = molecular target: Cytochrome P450 2C19 (Homo sapiens) (UniProt P33261); test: Cytochrome P450 Family 2 Subfamily C Member 19 (CYP2C19) small molecule antagonists: luciferase reporter qHTS assay (AID 1671197); also: nearly all actives have a fitted effect of over 65% in size
Procedure, shortened: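 First, compounds are pinned into enzyme-substrate mix and held 10 min at room temperature. Second, NADPH regeneration solution is added and plates incubate 1 h at 37C. Third, detection reagent is added and luminescence read after 20 min.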

[2] = molecular target: Cytochrome P450 1A2 (Homo sapiens) (UniProt P05177); test: Cytochrome P450 Family 1 Subfamily A Member 2 (CYP1A2) small molecule antagonists: luciferase reporter qHTS assay (AID 1671199); also: nearly all actives have a fitted effect of over 50% in size
Procedure, shortened: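 Compounds were incubated with CYP1A2 and a luminogenic proluciferin substrate for 10 min at room temperature before the reaction was started with NADPH regeneration solution. After 1 h, detection reagent was added and light output, proportional to CYP activity, was recorded.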

[3] = molecular target: Voltage-gated inwardly rectifying potassium channel KCNH2 (Homo sapiens) (UniProt Q12809); test: Human Ether-a-go-go-Related Gene (hERG) channel small molecule antagonists: fluorescence cell-based qHTS assay (AID 1671200); also: nearly all actives have a fitted effect of over 50% in size
Procedure, shortened: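 hERG-U2OS cells plated overnight at 37 C, loaded with FluxOR II dye 1 h at RT in dark; after 10 min, thallium stimulus added. Fluorescence (480/540 nm) read kinetically for 2 min at 1 s intervals.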

[4] = molecular target: Cytochrome P450 3A4 (Homo sapiens) (UniProt P08684); test: Cytochrome P450 Family 3 Subfamily A Member 4 (CYP3A4) small molecule antagonists: luciferase reporter qHTS assay (AID 1671201); also: nearly all actives have a fitted effect of over 50% in size
Procedure, shortened: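 P450-Glo CYP3A4 luminescent assay: compounds preincubated 10 min at room temperature with enzyme and proluciferin substrate, NADPH regeneration added, 1 h room-temperature reaction, stopped with luciferin detection reagent; luminescence read after 20 min. Ketoconazole positive control.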

[5] = molecular target: Cytochrome P450 2C9 (Homo sapiens) (UniProt P11712); test: Cytochrome P450 Family 2 Subfamily C Member 9 (CYP2C9) small molecule antagonists: luciferase reporter qHTS assay (AID 1671198); also: nearly all actives have a fitted effect of over 50% in size
Procedure, shortened: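 Enzyme-substrate mix preincubated with compound 10 min at room temperature; reaction started with NADPH regeneration solution, 1 h 37C. Luminescent luciferin product read after 20 min detection reagent.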
Potency is read from the fitted curve at half-maximal effect.

Sequence of Cytochrome P450 2C19 (Homo sapiens) (P33261 whole entry, looked up): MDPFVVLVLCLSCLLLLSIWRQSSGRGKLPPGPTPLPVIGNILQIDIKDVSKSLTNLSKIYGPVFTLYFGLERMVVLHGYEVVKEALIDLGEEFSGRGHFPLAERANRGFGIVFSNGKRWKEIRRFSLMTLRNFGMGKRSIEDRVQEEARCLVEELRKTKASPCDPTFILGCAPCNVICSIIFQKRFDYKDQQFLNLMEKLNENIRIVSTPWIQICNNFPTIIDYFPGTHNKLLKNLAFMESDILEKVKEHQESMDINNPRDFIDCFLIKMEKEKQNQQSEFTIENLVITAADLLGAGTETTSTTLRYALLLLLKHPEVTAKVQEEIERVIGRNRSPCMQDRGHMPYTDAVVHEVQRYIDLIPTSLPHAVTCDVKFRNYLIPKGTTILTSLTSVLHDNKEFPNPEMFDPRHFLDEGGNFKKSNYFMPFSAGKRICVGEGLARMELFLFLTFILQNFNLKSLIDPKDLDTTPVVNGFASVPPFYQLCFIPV
Sequence of Voltage-gated inwardly rectifying potassium channel KCNH2 (Homo sapiens) (Q12809 whole entry, looked up): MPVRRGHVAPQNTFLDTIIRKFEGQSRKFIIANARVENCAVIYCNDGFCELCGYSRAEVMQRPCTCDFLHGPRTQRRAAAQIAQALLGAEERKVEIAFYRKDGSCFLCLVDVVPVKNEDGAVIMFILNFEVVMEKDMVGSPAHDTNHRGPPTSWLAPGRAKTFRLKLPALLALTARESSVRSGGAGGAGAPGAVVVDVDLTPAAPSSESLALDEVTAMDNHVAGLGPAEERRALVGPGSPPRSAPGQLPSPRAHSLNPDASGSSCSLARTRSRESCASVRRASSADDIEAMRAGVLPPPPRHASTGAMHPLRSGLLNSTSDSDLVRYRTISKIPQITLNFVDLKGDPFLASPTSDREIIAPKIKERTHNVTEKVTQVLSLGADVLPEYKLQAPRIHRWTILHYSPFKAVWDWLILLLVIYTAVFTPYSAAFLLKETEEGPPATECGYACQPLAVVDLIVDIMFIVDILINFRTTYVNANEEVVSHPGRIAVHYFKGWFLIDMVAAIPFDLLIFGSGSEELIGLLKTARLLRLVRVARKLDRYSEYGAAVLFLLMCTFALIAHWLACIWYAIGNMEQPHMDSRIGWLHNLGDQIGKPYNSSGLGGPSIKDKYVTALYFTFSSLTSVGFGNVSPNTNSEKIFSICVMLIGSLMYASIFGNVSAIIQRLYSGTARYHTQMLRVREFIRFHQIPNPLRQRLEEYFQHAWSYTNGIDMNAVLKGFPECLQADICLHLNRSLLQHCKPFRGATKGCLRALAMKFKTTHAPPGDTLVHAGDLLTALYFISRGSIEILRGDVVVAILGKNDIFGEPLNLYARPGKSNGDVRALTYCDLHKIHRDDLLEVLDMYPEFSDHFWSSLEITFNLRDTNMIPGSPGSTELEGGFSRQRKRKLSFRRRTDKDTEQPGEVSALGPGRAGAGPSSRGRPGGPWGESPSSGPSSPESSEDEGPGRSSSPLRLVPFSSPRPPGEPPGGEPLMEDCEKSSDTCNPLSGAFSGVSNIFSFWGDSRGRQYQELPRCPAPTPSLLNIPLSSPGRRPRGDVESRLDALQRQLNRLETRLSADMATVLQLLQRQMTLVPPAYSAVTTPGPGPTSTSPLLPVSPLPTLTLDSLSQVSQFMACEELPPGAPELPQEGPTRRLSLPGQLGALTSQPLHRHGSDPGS
Sequence of Cytochrome P450 3A4 (Homo sapiens) (P08684 whole entry, looked up): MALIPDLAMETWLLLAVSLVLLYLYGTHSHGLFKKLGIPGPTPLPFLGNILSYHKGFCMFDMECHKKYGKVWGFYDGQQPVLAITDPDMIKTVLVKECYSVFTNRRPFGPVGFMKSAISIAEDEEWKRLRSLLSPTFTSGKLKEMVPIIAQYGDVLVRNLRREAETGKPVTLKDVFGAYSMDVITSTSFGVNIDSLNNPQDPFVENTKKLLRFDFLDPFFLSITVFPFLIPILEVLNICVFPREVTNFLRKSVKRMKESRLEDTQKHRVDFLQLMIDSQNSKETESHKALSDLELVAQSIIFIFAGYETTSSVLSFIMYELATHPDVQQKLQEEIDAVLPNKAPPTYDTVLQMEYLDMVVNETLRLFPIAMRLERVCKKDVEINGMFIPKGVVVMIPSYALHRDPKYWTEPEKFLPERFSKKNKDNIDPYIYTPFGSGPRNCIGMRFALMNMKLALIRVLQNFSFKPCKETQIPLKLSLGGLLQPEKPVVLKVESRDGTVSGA
Sequence of Cytochrome P450 2C9 (Homo sapiens) (P11712 whole entry, looked up): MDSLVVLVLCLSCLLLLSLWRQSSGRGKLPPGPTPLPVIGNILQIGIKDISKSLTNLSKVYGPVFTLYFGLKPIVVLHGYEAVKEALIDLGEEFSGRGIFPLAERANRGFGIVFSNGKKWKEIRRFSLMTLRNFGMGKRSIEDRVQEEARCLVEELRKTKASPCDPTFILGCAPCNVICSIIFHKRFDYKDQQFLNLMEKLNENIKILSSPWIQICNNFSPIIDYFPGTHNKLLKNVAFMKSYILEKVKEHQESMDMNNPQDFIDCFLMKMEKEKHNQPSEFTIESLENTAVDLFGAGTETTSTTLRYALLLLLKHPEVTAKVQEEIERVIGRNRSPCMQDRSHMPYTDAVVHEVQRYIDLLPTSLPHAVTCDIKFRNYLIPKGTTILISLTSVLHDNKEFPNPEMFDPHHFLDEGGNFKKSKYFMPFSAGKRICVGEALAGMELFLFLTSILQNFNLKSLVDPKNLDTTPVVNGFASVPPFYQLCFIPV
Sequence of Cytochrome P450 1A2 (Homo sapiens) (P05177 whole entry, looked up): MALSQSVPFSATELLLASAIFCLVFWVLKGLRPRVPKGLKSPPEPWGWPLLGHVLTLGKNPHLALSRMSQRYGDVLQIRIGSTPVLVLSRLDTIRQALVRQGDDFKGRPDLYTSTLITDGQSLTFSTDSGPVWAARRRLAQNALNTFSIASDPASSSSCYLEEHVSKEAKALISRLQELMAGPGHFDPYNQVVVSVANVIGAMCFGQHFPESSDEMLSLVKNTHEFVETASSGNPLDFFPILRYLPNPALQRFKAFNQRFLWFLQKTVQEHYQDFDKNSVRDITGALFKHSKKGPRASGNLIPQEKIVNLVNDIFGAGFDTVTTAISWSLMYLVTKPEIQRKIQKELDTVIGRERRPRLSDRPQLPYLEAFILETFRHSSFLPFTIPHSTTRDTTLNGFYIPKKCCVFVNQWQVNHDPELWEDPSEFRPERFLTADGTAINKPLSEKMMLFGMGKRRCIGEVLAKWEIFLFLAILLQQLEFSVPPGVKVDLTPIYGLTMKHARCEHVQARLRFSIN

SMILES	Potency [1]	Potency [2]	Potency [3]	Potency [4]	Potency [5]
CC(=O)N(CC(=O)N(C)C)c1ccccc1	inactive	inactive	inactive	inactive	
CC(C)CCCC(C)CCO (configuration not stated)	inactive	inactive	inactive	inactive	
CCCCCCCCN(C)C	inactive	inactive	inactive	inactive	
Cc1ccccc1N=Nc1ccc(N=Nc2c(O)ccc3ccccc23)c(C)c1	34.7 µM (active)	13.8 µM (active)	inactive	inactive	
Cc1cccc(OCCOc2cccc(C)c2)c1	3.77 µM (active)	8.45 µM (active)	inactive		
O=C1CCCCCO1	inactive	35.9 µM (active)	inactive	inactive	
CC[C@]12CCCN3CCc4c(n(c5ccccc45)C(=O)C1)[C@@H]32	4.9 µM (active)	inactive	1.69 µM (active)		
Cc1cc(CC(=O)O)c(C)n1-c1ccc(Cl)cc1	7.76 µM (active)	inactive	inactive		
CCCCC(CC)(CO)CO	56.4 µM (active)	inactive	inactive	inactive	
Cc1cccc(Oc2ccccc2)c1	69.2 µM (active)	34.7 µM (active)	13.5 µM (active)	34.7 µM (active)	
O=C1c2cccc(O)c2C(=O)c2c(O)cc(CO)cc21	inactive	8.94 µM (active)	inactive	inactive	
CCOc1ccc(NC(=O)CC(C)=O)cc1	56.4 µM (active)	31.7 µM (active)	inactive	inactive	
O=C(O)Cn1c(C(=O)Nc2nc(-c3ccccc3Cl)cs2)cc2ccccc21	inactive	inactive	inactive	inactive	
C=C(C)C(=O)OCCN(C)C	36 µM (active)	inactive	inactive	36 µM (active)	
CN1CCC(=C2c3ccccc3CCc3sccc32)CC1	8.71 µM (active)	inactive	16.9 µM (active)	inactive	
CCCCOC(O)CC (configuration not stated)	inactive	inactive	inactive	inactive	
CC(C)(C)c1cc(CO)cc(C(C)(C)C)c1O	25.7 µM (active)	inactive	inactive	36.3 µM (active)	
CC(C)(C)c1cc(CCC(=O)OCC(COC(=O)CCc2cc(C(C)(C)C)c(O)c(C(C)(C)C)c2)(COC(=O)CCc2cc(C(C)(C)C)c(O)c(C(C)(C)C)c2)COC(=O)CCc2cc(C(C)(C)C)c(O)c(C(C)(C)C)c2)cc(C(C)(C)C)c1O	33.8 µM (active)	6.75 µM (active)	inactive	inactive	
NC1CCN(c2nc3c(cc2F)c(=O)c(C(=O)O)cn3-c2ccc(F)cc2F)C1 (configuration not stated)	inactive	inactive	inactive	inactive	
CCCCOC(=O)/C=C\C(=O)OCCCC	3.28 µM (active)	7.34 µM (active)	inactive	inactive	
Cc1c(Cn2ccnc2)c2ccccc2n1CCC(=O)O	34.7 µM (active)	12.3 µM (active)	inactive		
Cc1nc2ccccc2n1Cc1ccc(Cl)cc1	3.09 µM (active)	7.23 µM (active)	inactive		
COCCO	inactive	inactive	inactive	inactive	
CCCc1ccccc1	inactive	inactive	inactive	inactive	

SMILES	Potency [1]	Potency [2]	Potency [3]	Potency [4]	Potency [5]
COc1ccc(C(C)=O)cc1	inactive	29.1 µM (active)	inactive	inactive	
COC(Cc1ccccc1)OC	inactive	inactive	inactive	inactive	
CN1CCC[C@@H]1c1cccnc1	inactive	inactive	inactive		
NC(N)=N/N=C/c1c(Cl)cccc1Cl	inactive	15.5 µM (active)	inactive	inactive	
CCN1CCC[C@H]1CNC(=O)c1c(OC)ccc(Br)c1OC	inactive	inactive	inactive	inactive	
O=C=NC1CCC(CC2CCC(N=C=O)CC2)CC1 (configuration not stated)	79.6 µM (active)	44.8 µM (active)	inactive	3.99 µM (active)	
CCCCC(CC)COCCCN (configuration not stated)	5.58 µM (active)	11.1 µM (active)	38.5 µM (active)	9.92 µM (active)	
FC(F)(F)C(F)(F)C(F)(F)C(F)(F)C(F)(F)C(F)(F)CCI	inactive	inactive	inactive	inactive	
N#CCCNCCC#N	inactive		inactive	inactive	
CCCCCCCC/C=C\CCCCCCCC(N)=O	inactive	35.6 µM (active)	inactive	inactive	
O=C(/C=C/c1ccc(O)c(O)c1)O[C@@H]1C[C@](O)(C(=O)O)C[C@@H](O)[C@H]1O	80.9 µM (active)		inactive	inactive	
CNS(=O)(=O)Cc1ccc2[nH]cc(CCN(C)C)c2c1		inactive	inactive	inactive	inactive
CCN(CC)C(C)CN1c2ccccc2Sc2ccccc21 (configuration not stated)	34.7 µM (active)	7.76 µM (active)		inactive	
O=[N+]([O-])c1cccc(Cl)c1Cl	inactive		inactive	inactive	
CN(C)CCCNCCCN		35.4 µM (active)	inactive	inactive	inactive
CN(c1nccc(=O)[nH]1)C1CCN(c2nc3ccccc3n2Cc2ccc(F)cc2)CC1	inactive		2.39 µM (active)		
Oc1ccc(Sc2ccc(O)cc2)cc1	37.3 µM (active)	41.9 µM (active)	inactive	37.3 µM (active)	
Cc1ccc(C(C)c2ccc(C)c(C)c2)cc1C	7.1 µM (active)		inactive	inactive	
CC(C)(C)c1ccc(S)cc1	50.2 µM (active)		inactive	inactive	
CC[C@@H]1C[C@H](N(Cc2cc(C(F)(F)F)cc(C(F)(F)F)c2)C(C)=O)c2cc(C(F)(F)F)ccc2N1C(=O)OC(C)C	inactive		inactive	0.894 µM (active)	
CCCCCCCCCC=O	inactive		inactive	inactive	
Oc1ccc(C(O)CNCCCCCCNCC(O)c2ccc(O)c(O)c2)cc1O (configuration not stated)	inactive		inactive	inactive	
O=C(c1ccccc1)c1ccc2n1CCC2C(=O)O (configuration not stated)	inactive		inactive	inactive	
O=C(O)/C=C/c1cnc[nH]1	79.8 µM (active)		inactive	inactive	

SMILES	Potency [1]	Potency [2]	Potency [3]	Potency [4]	Potency [5]
Nc1nc(CC(=O)O)cs1		inactive			inactive
C=CC(C)(CCC=C(C)C)OC(=O)c1ccccc1 (configuration not stated)	15.9 µM (active)	39.9 µM (active)		31.7 µM (active)	
C1CCC2OC2C1 (configuration not stated)	inactive		inactive	inactive	
O=C(Cl)c1c(Cl)cccc1Cl	36 µM (active)	inactive	inactive	inactive	
CC(=O)OCCc1ccccc1	inactive	inactive	inactive	inactive	
CCCCCC(CO)CCC (configuration not stated)	inactive	inactive	inactive	inactive	
CCCC(C)C	71.7 µM (active)	63.9 µM (active)	inactive	inactive	
O=[N+]([O-])c1cc[n+]([O-])cc1	35.6 µM (active)	31.7 µM (active)	inactive	63.3 µM (active)	
CC1=CCC(C(C)C)C=C1 (configuration not stated)	79.6 µM (active)		inactive	25.2 µM (active)	
C=CCCCCCC		inactive	inactive	inactive	inactive
O=c1c2ccccc2nnn1CCl		inactive	inactive	11.2 µM (active)	71 µM (active)
O=S(=O)(O)c1ccc(O)c2ncccc12	inactive	inactive	inactive	inactive	
N#CCc1cccc(C(F)(F)F)c1	inactive		inactive	inactive	
OC(CCN1CCCCC1)(c1ccccc1)C1CCCCC1 (configuration not stated)		inactive			inactive
OCCC1CCCCN1 (configuration not stated)	inactive	inactive	inactive	inactive	
Oc1ccc(O)c2c(O)cccc12		39.6 µM (active)	inactive	inactive	inactive
O=C(NS(=O)(=O)/C=C/c1cccs1)c1ccc(F)cc1Br		inactive	inactive	inactive	7.1 µM (active)
Cn1c(N)nc2nc[nH]c2c1=O	inactive		inactive		
CC(C)(Oc1ccc(Cl)cc1)C(=O)OCCCOC(=O)C(C)(C)Oc1ccc(Cl)cc1	3.47 µM (active)			inactive	
C1=Cc2ccccc2C1	39.9 µM (active)		inactive	inactive	
CC(C)NCC(O)c1cc(O)cc(O)c1 (configuration not stated)	inactive		inactive	inactive	
COc1ccc(OC)c(OC)c1		39.9 µM (active)	inactive	inactive	22.4 µM (active)
